The source made the active and inactive calls.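 How the source made its calls, unless noted: active means NADPH fluorescence slope more negative than the mean of all samples by about 3 SD, 99.7% confidence; inactive means the rest.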
Legend:
[1] = inhibitors of TNFa-induced NFkB p65 translocation, primary screen, imaging, HUVEC, MLSMR starter and 10KST1 sets (AID 438;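 active means inhibition above 20% together with a positive visual image hit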;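 further: compound added about 3h40 before a 20 min TNFalpha stimulation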;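 on inhibition: signal is the nuclear over cytoplasmic p65 intensity ratio per well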); conditions: HUVEC TNFa-induced p65 nuclear translocation; cell count: measured here: nuclei count (cytotoxicity indicator), at 2.08 µM; inhibition: at 2 µM, stronger effect = higher value, 0% TNFa-plus-vehicle, 100% no-TNFa wells
[2] = reduction of polyQ htt aggregates in cells – imaging, exon1htt(103Q)mCFP cells, high-content imaging, primary screen (AID 483;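 active means visual image review flags a hit and inhibition of aggregation exceeds 20%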;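 further: compound exposure lasted 3 days before fixation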;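 on nuclei count: percent of the per-plate median nuclei count of sample wells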); conditions: exon1htt(103Q)mCFP cell line, aggregate imaging, at 2 µM; inhibition of aggregation: stronger effect = higher value; nuclei count: measured here: cell count, toxicity
[3] = endothelial E-selectin expression blockers – imaging, HUVEC, immunofluorescence, MLSMR starter and 10KST1 sets, primary screen (AID 487;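 active means visually confirmed hit in the image check and inhibition above 20%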;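 on inhibition: signal is fraction of cell area covered by stained E-selectin grains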;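 on nuclei count: 100% = median nuclei count of all wells on the same plate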); conditions: HUVEC TNFalpha-induced E-selectin immunofluorescence imaging, at 2 µM; inhibition: stronger effect = higher value; nuclei count: measured here: cell number, toxicity
[4] = target: Voltage-gated potassium channel subunit beta-2 (Rattus norvegicus) (UniProt P62483); test: inhibitors of rat Kvbeta2 reductase activity – biochemical, NADPH fluorescence, primary screen (AID 622;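 active means fluorescence slope higher than the sample average by over 3 SD, cut at about -0.22 in these data, passing the limit was not always enough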;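 further: slope of raw intensity against log time taken from 70 to 1610 s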); conditions: recombinant KvBeta, 4-cyanobenzaldehyde reduction, at 10 µM, stronger effect = higher value
[5] = target: Voltage-gated potassium channel subunit beta-2 (Rattus norvegicus) (UniProt P62483); test: enhancers of rat Kvbeta2 NADPH turnover – biochemical, NADPH fluorescence, primary screen (AID 623); conditions: Recombinant KvBeta, NADPH fluorescence decrease slope, 10 min; at 10 µM; stronger effect = lower value;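 further: fluorescence intensity change per second fitted from 20 to 320 s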
[6] = target: Alpha-2C adrenergic receptor (Homo sapiens) (UniProt P18825); test: compounds altering alpha2C-coupled GIRK flux – cell-based, HEK293 alpha2C/GIRK1/2, thallium flux, primary screen (AID 624;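 active means fluorescence slope after compound addition differing from the mean of all screened samples at 99.7% confidence, in either direction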;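 further: slope of fluorescence ratio to pre-addition baseline per second over 15 to 24 s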); conditions: thallium flux BTC fluorescence, at 10 µM, actives lie on both sides
[7] = blockers of RIG-like receptor reporter activation – cell-based, Sendai virus stimulus, luciferase, 10K MLSCN set, TLR/RLR signaling modifier project, primary screen (AID 602276;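 active means inhibition at or above 50% at 10 µM; inactive means inhibition below 50%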;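 further: firefly luciferase from ISG56 promoter only with Renilla not read in this screen; 0% = Sendai virus plus DMSO and 100% = medium plus DMSO without virus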); conditions: HEK293 RL24 IRF3 luciferase reporter, at 10 µM, stronger effect = higher value
[8] = TLR3 IRF3 reporter activation blockers – cell-based, poly I:C stimulus, luciferase, 10K MLSCN set, primary screen (AID 602277;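 active means inhibition of the reporter signal at or above 50%; inactive means inhibition below 50%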); conditions: HEK293-TLR3 RL24 IRF3 luciferase reporter, at 10 µM, stronger effect = higher value

Chain of Voltage-gated potassium channel subunit beta-2 (Rattus norvegicus) (P62483 whole entry, looked up): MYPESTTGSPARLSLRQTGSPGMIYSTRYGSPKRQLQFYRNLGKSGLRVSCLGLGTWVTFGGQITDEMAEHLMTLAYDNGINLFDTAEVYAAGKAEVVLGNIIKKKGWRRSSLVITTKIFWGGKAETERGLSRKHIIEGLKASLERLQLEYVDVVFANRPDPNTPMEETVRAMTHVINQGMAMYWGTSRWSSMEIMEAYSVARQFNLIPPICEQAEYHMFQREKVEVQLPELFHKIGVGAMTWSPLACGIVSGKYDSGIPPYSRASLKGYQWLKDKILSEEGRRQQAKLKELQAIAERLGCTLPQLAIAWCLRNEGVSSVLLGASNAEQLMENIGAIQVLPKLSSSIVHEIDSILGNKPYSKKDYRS
Chain of Alpha-2C adrenergic receptor (Homo sapiens) (P18825 whole entry, looked up): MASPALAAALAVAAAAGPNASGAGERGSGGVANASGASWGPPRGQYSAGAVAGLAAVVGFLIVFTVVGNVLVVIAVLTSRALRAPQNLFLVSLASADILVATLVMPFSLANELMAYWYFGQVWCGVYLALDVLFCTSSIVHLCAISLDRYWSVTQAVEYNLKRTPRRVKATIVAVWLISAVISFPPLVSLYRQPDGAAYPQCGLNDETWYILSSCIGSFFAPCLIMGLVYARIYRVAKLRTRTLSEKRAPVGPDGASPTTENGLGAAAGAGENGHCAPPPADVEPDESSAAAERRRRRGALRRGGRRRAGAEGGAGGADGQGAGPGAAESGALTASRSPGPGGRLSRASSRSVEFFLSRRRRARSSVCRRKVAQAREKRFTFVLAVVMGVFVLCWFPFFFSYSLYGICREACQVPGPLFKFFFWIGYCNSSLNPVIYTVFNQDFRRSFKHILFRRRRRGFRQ

Row | SMILES | cell count [1] | inhibition [1] | inhibition of aggregation [2] | nuclei count [2] | inhibition [3] | nuclei count [3] | fluorescence slope [4] | NADPH fluorescence slope [5] | slope [6] | inhibition [7] | inhibition [8]
1 | COCCCNC(=O)CCn1c(=O)c2ccccc2n(CC(=O)Nc2ccc(C)cc2C)c1=O | 689 | -7.3% (inactive) | -6.5% (inactive) | 102% | -48.2% (inactive) | 111% | -0.502 (inactive) | -1.8e-05 (inactive) | 0.00709 (inactive) | 8.73% (inactive) | 19% (inactive)
2 | CCOc1ccccc1N(CC(=O)N1CCOCC1)S(=O)(=O)c1ccccc1 | 338 | 0.7% (inactive) | 0.9% (inactive) | 100% | 44.4% (inactive) | 98.7% | -0.428 (inactive) | -3e-06 (inactive) | 0.00315 (inactive) | -13.5% (inactive) | -26.2% (inactive)
3 | O=C(CSc1ncnc2c1oc1ccccc12)NCc1ccco1 | 398 | 1.5% (inactive) | -6.6% (inactive) | 99.3% | -38.6% (inactive) | 105% | -0.61 (inactive) | -2.9e-05 (inactive) | 0.00442 (inactive) | 15.1% (inactive) | 25% (inactive)
4 | COC(=O)C1=C(C)NC(=O)C1(Nc1ccc(Cl)cn1)C(F)(F)F (stereo not drawn) | 324 | 1.8% (inactive) | 3.9% (inactive) | 95.1% | -63.7% (inactive) | 125% | -0.317 (inactive) | -1.2e-05 (inactive) | 0.00613 (inactive) | 13.8% (inactive) | 32.2% (inactive)
5 | CCCCN1C(=O)C2C(C(=O)Nc3cccc(OC)c3)C3C=CC2(O3)C1C(=O)NC1CCCCC1C (stereo not drawn) | 423 | 3.1% (inactive) | 1.7% (inactive) | 109% | -50% (inactive) | 112% | -0.503 (inactive) | -2.7e-05 (inactive) | 0.00569 (inactive) | 14.1% (inactive) | 24.4% (inactive)
6 | COc1ccc(CCn2c(NCCCN3CCOCC3)nc3c2c(=O)[nH]c(=O)n3C)cc1 | 395 | 2.1% (inactive) | -5.3% (inactive) | 110% | -6.4% (inactive) | 99.3% | -0.539 (inactive) | 2.7e-05 (inactive) | 0.00501 (inactive) | -6.62% (inactive) | -4.13% (inactive)
7 | COC(=O)c1ccc(C)c(NS(=O)(=O)c2ccc3c(c2)OCCO3)c1 | 263 | 12.5% (inactive) | 22.6% (inactive) | 56.8% | -60.4% (inactive) | 94% | -0.393 (inactive) | -5.8e-05 (inactive) | 0.00526 (inactive) | 43.8% (inactive) | 58.5% (active)
8 | CCOC(=O)c1c(C)[nH]c(C(=O)COC(=O)C2CC2C)c1C (stereo not drawn) | 378 | 0.3% (inactive) | -161% (inactive) | 1.8% | -20.9% (inactive) | 125% | -0.504 (inactive) | -5.4e-05 (inactive) | 0.00548 (inactive) | -45.3% (inactive) | -115% (inactive)
9 | COc1ccc(-n2c(Cc3cccn3C)nnc2SCC(=O)NCC2CCCO2)cc1 (stereo not drawn) | 846 | 1.8% (inactive) | 21.3% (inactive) | 103% | -182% (inactive) | 130% | -0.56 (inactive) | -3.5e-05 (inactive) | 0.00701 (inactive) | 8.65% (inactive) | 32% (inactive)
10 | O=C(OCC(=O)c1ccc[nH]1)c1ccc(S(=O)(=O)N2CCCCC2)cc1 | 314 | 22.9% (inactive) | 1.5% (inactive) | 96.8% | -31.1% (inactive) | 98% | -0.444 (inactive) | -4.5e-05 (inactive) | 0.00419 (inactive) | 2.97% (inactive) | 29.4% (inactive)
11 | COCCN1CCN(c2c(C)c(C)nc3cc(-c4cccc(OC)c4)nn23)CC1 | 367 | -6.1% (inactive) | -9.2% (inactive) | 80.5% | -52.9% (inactive) | 106% | -0.567 (inactive) | -3.9e-05 (inactive) | 0.0105 (inactive) | 15.2% (inactive) | 16.1% (inactive)
12 | Cn1c(=O)[nH]c(=O)c2[nH]c(NCCCN3CCOCC3)nc21 | 572 | 4.8% (inactive) | 8% (inactive) | 92.2% | -36.4% (inactive) | 112% | -0.613 (inactive) | -1.9e-05 (inactive) | 0.00608 (inactive) | 9.97% (inactive) | 14.9% (inactive)
13 | Cc1ccccc1NC(=O)C1CC(=O)N(c2ccccc2F)C1 (stereo not drawn) | 238 | -0.6% (inactive) | 30.3% (inactive) | 77% | -56.9% (inactive) | 97.7% | -0.462 (inactive) | -3.8e-05 (inactive) | 0.00686 (inactive) | 0.893% (inactive) | 28.8% (inactive)
14 | COc1ccc(C)cc1-n1c(N)c(C#N)c(C#N)c1-c1ccc(OC)c(OC)c1OC | 676 | -3.9% (inactive) | 16.9% (inactive) | 86% | -9.7% (inactive) | 105% | -0.537 (inactive) | 2.9e-05 (inactive) | 0.00611 (inactive) | 12% (inactive) | 32.6% (inactive)
15 | O=C(Nc1nccs1)c1ccc(COc2ccccc2Br)o1 | 694 | -14.6% (inactive) | -27.8% (inactive) | 111% | -85.8% (inactive) | 118% | -0.487 (inactive) | -5.4e-05 (inactive) | 0.00542 (inactive) | 21.2% (inactive) | -63.2% (inactive)
16 | COc1ccc(Cl)c(NCCC(=O)O)c1 | 632 | -4.2% (inactive) | 2.2% (inactive) | 110% | -96.7% (inactive) | 130% | -0.453 (inactive) | -0.000352 (inactive) | 0.00574 (inactive) | -8.17% (inactive) | -4.52% (inactive)
17 | CC(=O)Nc1c(-c2ccc(F)cc2)nc2ccccn12 | 516 | -4.7% (inactive) | 16.5% (inactive) | 104% | -6.5% (inactive) | 88% | -0.551 (inactive) | 9e-06 (inactive) | 0.00637 (inactive) | 11.8% (inactive) | 4.82% (inactive)
18 | CC(=O)c1ccc(NC2OC(C)C(O)C(O)C2O)cc1 (stereo not drawn) | 329 | 4.3% (inactive) | -0.6% (inactive) | 93.8% | -90% (inactive) | 103% | -0.382 (inactive) | -8.6e-06 (inactive) | 0.00391 (inactive) | -11.5% (inactive) | -11.5% (inactive)
19 | COc1ccc(Cl)cc1-c1n[nH]c(=S)o1 | 546 | 8.2% (inactive) | -5.3% (inactive) | 104% | -86.8% (inactive) | 111% | -0.378 (inactive) | -3.6e-05 (inactive) | 0.00602 (inactive) | 20.2% (inactive) | 23.5% (inactive)
20 | COCCCNC(=O)CSc1ccc(Cl)cc1 | 378 | -1.8% (inactive) | -3.3% (inactive) | 93.9% | 10.2% (inactive) | 80% | -0.377 (inactive) | -5e-05 (inactive) | 0.00511 (inactive) | 1.1% (inactive) | 10.8% (inactive)
21 | COc1ccc(C2=NO[C@@H]3C(=O)N(c4cccc(C)c4C)C(=O)[C@H]23)cc1OC | 599 | -12.3% (inactive) | 10% (inactive) | 91.7% | -41.7% (inactive) | 105% | -0.588 (inactive) | -4.9e-05 (inactive) | 0.00915 (inactive) | -20.9% (inactive) | -5.53% (inactive)
22 | COc1ccccc1NC(=O)N1CCN(c2ccccc2F)CC1 | 209 | 2.5% (inactive) | -10.6% (inactive) | 99.1% | -100% (inactive) | 102% | -0.388 (inactive) | -3.6e-05 (inactive) | 0.00564 (inactive) | 11.9% (inactive) | -4.11% (inactive)
23 | COc1ccc(N(CC(=O)Nc2ccc(F)c(Cl)c2)S(=O)(=O)c2c(C)noc2C)cc1 | 372 | 2.7% (inactive) | -8.2% (inactive) | 99% | -23.6% (inactive) | 104% | -0.425 (inactive) | 1.3e-05 (inactive) | 0.00672 (inactive) | 16.5% (inactive) | 21.7% (inactive)
24 | COCCn1c(-c2ccco2)nc2nc3ccccc3nc21 | 237 | 1.6% (inactive) | 23.4% (inactive) | 69.1% | -4.2% (inactive) | 98.9% | -0.255 (inactive) | -2.3e-05 (inactive) | 0.00377 (inactive) | -0.433% (inactive) | -3.38% (inactive)
25 | N#C/C(=C(/O)COC(=O)CCC1CCCCC1)c1nc2ccccc2[nH]1 | 317 | -3.4% (inactive) | -9.2% (inactive) | 120% | -3.3% (inactive) | 113% | -0.595 (inactive) | -3.2e-05 (inactive) | 0.0028 (inactive) | 16.8% (inactive) | 24.8% (inactive)
26 | S=C(c1ccc(-c2cc(Cl)ccc2Cl)o1)N1CCOCC1 | 365 | -10.4% (inactive) | -14% (inactive) | 111% | -53.8% (inactive) | 113% | -0.523 (inactive) | -6e-06 (inactive) | 0.00341 (inactive) | 21.6% (inactive) | 8.92% (inactive)
27 | COC(=O)C1CCN(C(=O)NC(C)(C)C)CC1 | 307 | -4.5% (inactive) | 14.5% (inactive) | 82.1% | -37.4% (inactive) | 99.6% | -0.618 (inactive) | -4.3e-05 (inactive) | 0.00637 (inactive) | 5.02% (inactive) | 14.9% (inactive)
28 | CCC(=O)OCCn1c(=O)c2cc3c(=O)n(CCOC(=O)CC)c(=O)c3cc2c1=O | 446 | 0% (inactive) | -19% (inactive) | 94.4% | -44.7% (inactive) | 125% | -0.483 (inactive) | 2.7e-05 (inactive) | 0.00378 (inactive) | -12.3% (inactive) | 6.39% (inactive)

— PubChem BioAssay
